Measured values: PubChem BioAssay (EPA / NIEHS)
Results filed as inconclusive are left out. Calls of active or inactive are those of the source. Rule for the calls, unless noted: active = hit-call score of the fitted dose curve at least 0.9, where 1 is the maximum; inactive = score below 0.9.

What was measured:
[1] = ACEA_ER_80hr: ACEA Biosciences xCELLigence Real-Time Cell Analysis on Estrogen Receptor Agonism for Proliferation (AID 2282667; active = hit-call score of the fitted dose curve at least 0.9, where 1 is the maximum); details: T47D proliferation, impedance (xCELLigence), 80 h
Summary of the method: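 Estrogen-driven proliferation is captured as electrode impedance in T47D cells 80 h after compound addition. Test articles ran at 8 concentrations, 1:4 dilutions from 100 uM final, in two replicate plates.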

[2] = ATG_CRE_CIS: Attagene CIS-FACTORIAL HepG2 Assay for human cAMP Responsive Element (CRE) binding protein 3 (AID 2282926); details: HepG2 CRE cis-reporter, Attagene multiplexed mRNA; actives raise or lower the signal
Summary of the method: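 Transfected HepG2 were treated for 24 hours, then RNA was extracted and reporter cDNA amplified with sequence-specific primers. Labelled fragments were separated by capillary electrophoresis, and the CRE signal was fitted bidirectionally with DMSO as baseline.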

[3] = target: CCAAT/enhancer-binding protein beta (Homo sapiens) (UniProt P17676); assay: ATG_C_EBP_CIS: Attagene CIS-FACTORIAL HepG2 Assay for human CCAAT/Enhancer Binding Protein (C/EBP) beta (AID 2282927); details: HepG2 Attagene cis-factorial transcription factor reporter; actives raise or lower the signal
Summary of the method: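 Endogenous transcription factor activity in human liver HepG2 cells is inferred from induction of a CEBPB-linked reporter mRNA. Exposure lasts 24 h; activity is fitted in both directions relative to DMSO.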

[4] = ATG_CMV_CIS: Attagene CIS-FACTORIAL HepG2 Assay for human CMV (Internal Marker) (AID 2282928); details: HepG2 CMV promoter reporter, transcription factor profiling; actives raise or lower the signal;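 note: endpoint acts as a background internal control marker rather than a target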
Summary of the method: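 CMV internal-marker background readout in transiently transfected HepG2 cells bearing cis-regulated reporter units. Reporter mRNA is measured 24 h after dosing by RT-PCR and capillary electrophoresis, with bidirectional fitting against DMSO.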

[5] = ATG_DR4_LXR_CIS: Attagene CIS-FACTORIAL HepG2 Assay for human Liver X Receptor (LXR), DR4 submotif (AID 2282929); details: HepG2 Attagene DR4 cis-reporter, mRNA transcription; actives raise or lower the signal
Summary of the method: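 HepG2 cells were transiently transfected with multiple cis-regulated reporter units and dosed for 24 hours. The DR4 reporter mRNA was quantified by RT-PCR, 6-FAM labelling and capillary electrophoresis. Bidirectional fits used DMSO as baseline.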

[6] = target: Aryl hydrocarbon receptor (Homo sapiens) (UniProt P35869); assay: ATG_Ahr_CIS: Attagene CIS-FACTORIAL HepG2 Assay for human Aryl Hydrocarbon Receptor (Ahr) (AID 2282930); details: HepG2 AhR cis-factorial reporter transcription; actives raise or lower the signal
Summary of the method: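 Transient MRTU transfection of HepG2 → 24 h compound exposure → total RNA, oligo(dT) RT → PCR, 6-FAM extension, HpaI cut → CE fluorescence. DMSO = baseline; bidirectional curve fit.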

[7] = ATG_AP_1_CIS: Attagene CIS-FACTORIAL HepG2 Assay for human Activator Protein 1 (AP-1) (AID 2282931); details: HepG2 Attagene cis-factorial AP-1 reporter mRNA; actives raise or lower the signal
Summary of the method: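 HepG2 cells transiently transfected with cis-element-driven reporter transcription units, dosed for 24 hours. Reporter mRNA measured by RT-PCR, 6-FAM labelling, HpaI digestion and capillary electrophoresis. Bidirectional fitting against DMSO baseline.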

[8] = ATG_AP_2_CIS: Attagene CIS-FACTORIAL HepG2 Assay for human Activator Protein 2 (AP-2) (AID 2282932); details: HepG2 AP-2 cis-reporter, Attagene transcription factor profiling; actives raise or lower the signal
Summary of the method: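 Step one: transient transfection of HepG2 with reporter transcription units. Step two: 24 h chemical exposure. Step three: RNA extraction, RT-PCR, labelled fragment analysis by capillary electrophoresis; DMSO serves as baseline.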

[9] = ATG_BRE_CIS: Attagene CIS-FACTORIAL HepG2 Assay for human Bone Morphogenetic Protein (BMP) Response Element (BRE) (AID 2282933); details: HepG2 BMP response element reporter, Attagene transcription factor profiling; actives raise or lower the signal
Summary of the method: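 Read-out: reporter mRNA induction quantified by RT-PCR and capillary electrophoresis after 24 h chemical exposure of transfected HepG2 cells. Endogenous factor activity on the BMP response element; gain or loss fitted against DMSO baseline.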

[10] = target: Retinoic acid receptor alpha (Homo sapiens) (UniProt P10276); assay: ATG_DR5_RAR_CIS: Attagene CIS-FACTORIAL HepG2 Assay for human Retinoic Acid Receptor Alpha (RARE), DR5 submotif (AID 2282934); details: HepG2 Attagene cis-factorial RARE DR5 reporter, mRNA; actives raise or lower the signal
Summary of the method: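 Transient MRTU transfection of HepG2; 24 h compound treatment; TriZol RNA, oligo(dT) RT, PCR, FAM labelling, capillary electrophoresis. Bidirectional fit vs DMSO. Endogenous TF activity at DR5 RARE.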

[11] = target: Transcription factor E2F1 (Homo sapiens) (UniProt Q01094); assay: ATG_E2F_CIS: Attagene CIS-FACTORIAL HepG2 Assay for human E2F Transcription Factor 1 (AID 2282935); details: HepG2 Attagene cis-reporter, E2F reporter RNA transcripts; actives raise or lower the signal
Summary of the method: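 Total RNA from 24 h-treated, reporter-transfected HepG2 cells undergoes DNase I treatment, oligo(dT) reverse transcription, PCR and 6-FAM primer extension before capillary electrophoresis.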

[12] = ATG_E_Box_CIS: Attagene CIS-FACTORIAL HepG2 Assay for human Enhancer Box (E-box) (AID 2282936); details: HepG2 E-box cis-reporter transcription, actives raise or lower the signal
Summary of the method: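 DMSO served as negative control and baseline for bidirectional fitting. Human hepatoma HepG2 cells, transiently transfected with cis-reporter constructs, were dosed 24 h; reporter mRNA read by RT-PCR and capillary electrophoresis.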

[13] = ATG_M_61_CIS: Attagene CIS-FACTORIAL HepG2 Assay for M61 Transcription Factor (Internal Marker) (AID 2282937); details: HepG2 Attagene CIS-FACTORIAL M61 internal marker reporter; actives raise or lower the signal
Summary of the method: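 HepG2 cells transiently transfected with multiplexed cis-promoter reporter units reporting endogenous transcription factor activity, measured 24 h after dosing. Reporter mRNA quantified by RT-PCR and capillary electrophoresis; bidirectional fit against DMSO baseline.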

[14] = ATG_EGR_CIS: Attagene CIS-FACTORIAL HepG2 Assay for human Early Growth Response 1 (EGR1) (AID 2282938); details: HepG2 Attagene CIS-FACTORIAL EGR reporter mRNA; actives raise or lower the signal
Summary of the method: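 HepG2 cells transiently transfected with cis-element-driven multiplexed reporter units, dosed for 24 h. EGR1-element reporter mRNA quantified by RT-PCR, 6-FAM labelling, HpaI digestion and capillary electrophoresis; bidirectional fit versus DMSO.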

[15] = ATG_M_19_CIS: Attagene CIS-FACTORIAL HepG2 Assay for M19 Transcription Factor (Internal Marker) (AID 2282939); details: HepG2 Attagene CIS-FACTORIAL M19 internal marker reporter; actives raise or lower the signal
Summary of the method: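 Readout: fluorescent reporter-transcript fragments by capillary electrophoresis after RT-PCR. Human HepG2 liver cells carried transfected MRTU constructs reporting endogenous transcription-factor activity; exposure 24 h. Gain or loss of signal fitted relative to DMSO.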

[16] = ATG_ERE_CIS: Attagene CIS-FACTORIAL HepG2 Assay for Estrogen Response Element (ERE) (AID 2282940); details: HepG2 ERE cis-reporter, Attagene RNA transcript; actives raise or lower the signal
Summary of the method: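 Readout: reporter mRNA induction by RT-PCR, FAM-labelled primer extension, HpaI digestion and capillary electrophoresis, 24 h after dosing transfected HepG2 cells. Endogenous transcription factors act on cis-element-regulated reporters. Gain or loss fitted against DMSO.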

[17] = ATG_Ets_CIS: Attagene CIS-FACTORIAL HepG2 Assay for human Erythroblast Transformation Specific (ETS) (AID 2282941); details: HepG2 ETS cis-reporter transcription, actives raise or lower the signal
Summary of the method: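 HepG2 cells transfected with multiple cis-regulated reporter units measuring endogenous ETS-driven transcription, 24 h after dosing. Reporter mRNA quantified by RT-PCR with capillary electrophoresis; bidirectional fit relative to DMSO.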

[18] = target: Hepatocyte nuclear factor 3-beta (Homo sapiens) (UniProt Q9Y261); assay: ATG_FoxA2_CIS: Attagene CIS-FACTORIAL HepG2 Assay for human Forkhead box A2 (FOXA2) (AID 2282942); details: HepG2 cis-reporter transcription factor activity, 24 h; actives raise or lower the signal
Summary of the method: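 HepG2 transiently transfected with a multiplexed cis-promoter reporter library read endogenous FOXA2 activity. After 24 h compound exposure, reporter mRNA was quantified by RT-PCR, HpaI digestion and capillary electrophoresis. Bidirectional fit against DMSO.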

[19] = ATG_FoxO_CIS: Attagene CIS-FACTORIAL HepG2 Assay for human Forkhead box O (FoxO) (AID 2282943); details: HepG2 Attagene cis-reporter, FoxO element, mRNA; actives raise or lower the signal
Summary of the method: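 HepG2, transient MRTU transfection (cis element, endogenous TFs). Dose 24 h. TriZol RNA → oligo(dT) RT → PCR → 6-FAM primer extension → HpaI cut → CE. Gain/loss vs DMSO.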

[20] = ATG_GATA_CIS: Attagene CIS-FACTORIAL HepG2 Assay for human GATA Binding Protein (AID 2282944); details: HepG2 GATA cis-element reporter, Attagene multiplex mRNA; actives raise or lower the signal
Summary of the method: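 Read-out: fluorescent reporter mRNA fragments resolved by capillary electrophoresis after RT-PCR. Human liver HepG2 cells carried transiently transfected cis-regulated reporter constructs; chemicals incubated 24 h; gain or loss of signal fitted relative to DMSO.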

Measured: AC50

CCAAT/enhancer-binding protein beta (Homo sapiens), sequence (P17676 whole entry, looked up): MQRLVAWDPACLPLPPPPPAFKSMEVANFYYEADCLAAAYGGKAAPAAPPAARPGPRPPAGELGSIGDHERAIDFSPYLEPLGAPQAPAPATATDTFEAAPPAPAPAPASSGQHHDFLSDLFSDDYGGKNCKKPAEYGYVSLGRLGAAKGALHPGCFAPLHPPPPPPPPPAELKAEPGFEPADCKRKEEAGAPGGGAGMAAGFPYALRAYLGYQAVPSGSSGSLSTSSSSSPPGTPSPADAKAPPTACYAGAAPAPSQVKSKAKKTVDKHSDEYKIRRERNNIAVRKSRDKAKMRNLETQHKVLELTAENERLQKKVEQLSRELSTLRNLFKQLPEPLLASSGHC
Retinoic acid receptor alpha (Homo sapiens), sequence (P10276 whole entry, looked up): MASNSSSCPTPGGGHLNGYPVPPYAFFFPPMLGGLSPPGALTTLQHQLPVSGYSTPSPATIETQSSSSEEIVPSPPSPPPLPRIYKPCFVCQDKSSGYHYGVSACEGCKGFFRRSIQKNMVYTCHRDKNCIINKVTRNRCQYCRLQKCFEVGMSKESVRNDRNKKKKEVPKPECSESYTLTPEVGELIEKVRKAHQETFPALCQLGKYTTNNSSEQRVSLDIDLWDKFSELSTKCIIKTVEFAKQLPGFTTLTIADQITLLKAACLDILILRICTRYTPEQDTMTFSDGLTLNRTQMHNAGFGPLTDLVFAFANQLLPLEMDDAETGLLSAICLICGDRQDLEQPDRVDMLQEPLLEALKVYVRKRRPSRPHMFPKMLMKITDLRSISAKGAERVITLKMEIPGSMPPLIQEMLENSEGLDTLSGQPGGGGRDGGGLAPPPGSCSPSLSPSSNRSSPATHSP
Transcription factor E2F1 (Homo sapiens), sequence (Q01094 whole entry, looked up): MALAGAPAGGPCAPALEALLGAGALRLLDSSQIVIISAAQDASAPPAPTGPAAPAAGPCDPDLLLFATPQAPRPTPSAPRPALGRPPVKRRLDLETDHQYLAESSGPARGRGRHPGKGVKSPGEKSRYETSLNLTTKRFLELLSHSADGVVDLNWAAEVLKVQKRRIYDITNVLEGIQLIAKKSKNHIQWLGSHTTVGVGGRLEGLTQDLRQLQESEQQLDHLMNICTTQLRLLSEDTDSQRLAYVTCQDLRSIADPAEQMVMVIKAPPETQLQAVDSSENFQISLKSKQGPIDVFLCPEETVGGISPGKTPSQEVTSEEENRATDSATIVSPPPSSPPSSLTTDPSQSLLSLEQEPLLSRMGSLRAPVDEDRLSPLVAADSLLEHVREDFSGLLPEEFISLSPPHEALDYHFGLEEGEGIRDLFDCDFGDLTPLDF
Aryl hydrocarbon receptor (Homo sapiens), sequence (P35869 whole entry, looked up): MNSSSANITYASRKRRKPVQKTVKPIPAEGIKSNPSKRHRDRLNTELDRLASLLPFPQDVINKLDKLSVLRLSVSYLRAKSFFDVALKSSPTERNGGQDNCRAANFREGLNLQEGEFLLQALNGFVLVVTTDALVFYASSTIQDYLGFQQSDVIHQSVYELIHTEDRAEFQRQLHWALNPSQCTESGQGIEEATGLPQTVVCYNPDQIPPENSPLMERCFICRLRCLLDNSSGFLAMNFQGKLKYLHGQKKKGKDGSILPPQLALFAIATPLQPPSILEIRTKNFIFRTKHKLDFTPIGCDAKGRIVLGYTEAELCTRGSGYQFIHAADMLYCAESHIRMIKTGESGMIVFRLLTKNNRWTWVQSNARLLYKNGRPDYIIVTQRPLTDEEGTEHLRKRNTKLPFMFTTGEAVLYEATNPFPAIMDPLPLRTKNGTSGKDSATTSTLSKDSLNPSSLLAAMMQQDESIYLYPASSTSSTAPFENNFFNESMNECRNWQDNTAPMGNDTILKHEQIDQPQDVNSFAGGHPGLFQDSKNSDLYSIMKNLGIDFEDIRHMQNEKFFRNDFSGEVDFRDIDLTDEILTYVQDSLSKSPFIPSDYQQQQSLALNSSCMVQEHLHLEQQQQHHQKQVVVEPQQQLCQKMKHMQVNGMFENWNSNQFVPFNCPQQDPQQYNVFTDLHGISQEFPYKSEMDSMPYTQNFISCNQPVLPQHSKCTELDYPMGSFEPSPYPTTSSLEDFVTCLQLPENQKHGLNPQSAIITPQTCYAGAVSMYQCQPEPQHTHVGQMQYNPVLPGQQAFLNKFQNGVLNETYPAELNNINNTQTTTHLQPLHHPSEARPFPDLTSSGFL
Hepatocyte nuclear factor 3-beta (Homo sapiens), sequence (Q9Y261 whole entry, looked up): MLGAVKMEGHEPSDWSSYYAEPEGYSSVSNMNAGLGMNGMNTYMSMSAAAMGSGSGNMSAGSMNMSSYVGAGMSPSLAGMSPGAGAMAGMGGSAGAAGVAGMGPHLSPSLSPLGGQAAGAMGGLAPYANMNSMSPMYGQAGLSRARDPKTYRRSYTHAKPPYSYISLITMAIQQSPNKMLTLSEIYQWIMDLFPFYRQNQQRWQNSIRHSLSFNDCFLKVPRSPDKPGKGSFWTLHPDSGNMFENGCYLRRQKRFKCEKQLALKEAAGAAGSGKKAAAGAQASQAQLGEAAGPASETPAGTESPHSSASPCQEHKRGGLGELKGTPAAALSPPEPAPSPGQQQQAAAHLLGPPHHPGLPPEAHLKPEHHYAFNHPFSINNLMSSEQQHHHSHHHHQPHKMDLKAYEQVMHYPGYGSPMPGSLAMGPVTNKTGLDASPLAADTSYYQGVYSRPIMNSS

C=CC/C=C/C/C=C/C/C=C/C
inactive: all assays above

[Co]
inactive: all assays above

CCCCCCOC(=O)c1ccccc1O
active: [16] 31.4 µM
inactive: all other assays above

O[Si](c1ccccc1)(c1ccccc1)c1ccccc1
active: [5] 9.89 µM | [7] 100 µM | [9] 32.3 µM | [12] 15.8 µM | [16] 12.8 µM
inactive: all other assays above

OCC(F)(F)C(F)(F)C(F)(F)C(F)(F)C(F)(F)C(F)F
active: [16] 6.1 µM
inactive: all other assays above

Nc1cc(Cl)c(N)c(Cl)c1
active: [1] 13.5 µM | [6] 6.21 µM | [16] 7.29 µM
inactive: all other assays above

FC(F)(Br)C(F)(F)C(F)(F)C(F)(F)C(F)(F)C(F)(F)Br
active: [1] 42.7 µM | [16] 8.15 µM
inactive: all other assays above

CCCCOCCOCCOC(=O)CCCCC(=O)OCCOCCOCCCC
not listed: [17]
inactive: all other assays above

FC(F)(F)C(F)(F)CNCC(F)(F)C(F)(F)F
inactive: all assays above

CO[Si](OC)(c1ccccc1)c1ccccc1
active: [16] 72.8 µM
inactive: all other assays above

O=C(Cl)C(F)(F)C(F)(F)C(F)(F)C(F)(F)C(F)(F)C(F)(F)C(F)(F)C(F)(F)F
active: [5] 13 µM | [7] 16.1 µM
inactive: all other assays above

CC/C=C\CCOC(C)=O
inactive: all assays above
